Measles CPE: compounds protecting cells from measles virus cytopathic effect, primary screen, measles RdRp inhibitor project, single point, MLSMR library, absorbance; 140,000 tested, 1.5% active; AID 841, 2007; protection (pct of control), % at 4 µM; Measles virus-infected cells, CPE protection; in the data active = protection mostly above about 24%, no sharp cut-off; inactive = mostly below about 26%
CYP2C19 act: human CYP2C19 activators, primary screen, biochemical, luminescence; 96,000 tested, under 10 active; activation factor at 5 µM; Cytochrome P450 2C19 (Homo sapiens), P33261; recombinant CYP2C19, luciferin-H EGE luminescence; active compounds read high; 0 = fully inhibited enzyme, 1 = untreated enzyme; AID 1025, 2008;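 active = activation factor of at least 2 at 5 µM in the primary screen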;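 also: 0 = wells with 2.5 mM tranylcypromine and 1 = vehicle-only wells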
CYP2C9 inh: blockers of cytochrome P450 2C9 activity – biochemical, luminescence, ADME assay, primary screen; AID 777, 2007; 96,000 tested, 20% active; CYP2C9 Supersomes, luciferin-H conversion; inhibition, % at 5 µM;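 active = blocking of liver enzyme CYP2C9 beyond about 50% at 5 µM, limit read from the data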
Target sequence (P11712 whole entry, looked up): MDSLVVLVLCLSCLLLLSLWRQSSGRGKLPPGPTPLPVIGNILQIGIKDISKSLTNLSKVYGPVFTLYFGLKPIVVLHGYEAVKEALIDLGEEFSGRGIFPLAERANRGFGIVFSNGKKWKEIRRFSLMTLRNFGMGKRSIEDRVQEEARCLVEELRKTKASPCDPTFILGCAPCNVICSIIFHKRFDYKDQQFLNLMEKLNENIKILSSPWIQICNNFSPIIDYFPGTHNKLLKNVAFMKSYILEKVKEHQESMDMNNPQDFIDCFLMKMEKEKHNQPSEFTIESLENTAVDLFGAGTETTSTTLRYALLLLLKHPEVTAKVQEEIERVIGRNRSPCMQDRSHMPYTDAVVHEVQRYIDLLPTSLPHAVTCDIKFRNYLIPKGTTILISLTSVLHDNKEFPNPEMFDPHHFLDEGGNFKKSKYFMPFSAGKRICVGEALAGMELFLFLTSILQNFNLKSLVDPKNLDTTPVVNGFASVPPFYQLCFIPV
CYP2C9 activ: human CYP2C9 activators, primary screen, biochemical, luminescence; AID 1024, 2008; Cytochrome P450 2C9 (Homo sapiens), P11712; 96,000 tested, 1.4% active; recombinant CYP2C9, luciferin-H conversion; active compounds read high; factor 1 = untreated enzyme, 0 = blocked; activation factor at 5 µM;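 active = activation factor of 2 or more for CYP2C9 at a 5 µM dose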;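 also: 0 = sulfaphenazole-blocked wells and 1 = vehicle-only wells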
CYP2C19 inhib: blockers of cytochrome P450 2C19 activity – biochemical, luminescence, ADME assay, primary screen | CYP2C19 Supersomes, luciferin-H EGE luminescence, 30 min | P33261 | inhibition, % at 5 µM | AID 778, 2007 | 96,000 tested, 21% active;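 active = CYP2C19 inhibition above a set limit at 5 µM in the primary screen, cut at about 50% in these data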;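 also: plate controls were negative control wells for no effect and 2.5 mM tranylcypromine positive control for full effect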
Active calls of the source: *; . = no result given. Compounds with a hit are over-represented: about 22% of the library has one in this group of screens.

SMILES | Measles CPE | CYP2C19 act | CYP2C9 inh | CYP2C9 activ | CYP2C19 inhib
COc1ccc(C(=O)CSc2nc3nc(C)cc(C)n3n2)cc1OC | 23.9 | 0.5 | 20.5 | 0.8 | 46.1
COc1ccc(NCc2nnc(SCC(=O)Nc3cc(C)cc(C)c3)o2)cc1 | 1.6 | 0.8 | 3.9 | 1 | 20.2
COC(=O)c1c(CSc2ccc(C)c(C)c2)noc1C(=O)NCc1ccc(OC)cc1 | 23.0 | 0.3 | 75.4* | 0.2 | 65.0*
O=C(N/N=C\c1cc(Br)ccc1O)c1ccc(S(=O)(=O)N2CCCCC2)cc1 | 11.4 | . | . | . | .
CCCOC(=O)c1ccc(NC(=O)C2CCCO2)cc1 (stereo not drawn) | 11.0 | 0.7 | -4.0 | 1 | 32.5
CCOC(=O)N1CCC2(CC1)C(C#N)=C(N)Oc1n[nH]c(CSc3ccc(C)cc3)c12 | 2.8 | 0.6 | 70.1* | 0.3 | 42.4
CCCCSc1nc2c(c(=O)[nH]c(=O)n2C)n1CCc1ccccc1 | . | 1 | 2.1 | 1 | -0.1
O=CNCCCc1nc2ccccc2n1Cc1ccccc1 | 1.5 | 0.9 | -2.0 | 1 | 14.9
CCOc1ccccc1NC(=O)CN(c1ccc(OC)cc1)S(=O)(=O)c1c(C)noc1C | 4.8 | 0.1 | 90.2* | 0.1 | 88.8*
COC(=O)Cn1cc(C(=O)OC)c2ccccc21 | 7.2 | 0.9 | 2.4 | 1 | 6.4
CCCNC(=O)c1cccc(Cn2cc(Br)c([N+](=O)[O-])n2)c1 | 8.1 | . | . | . | .
Cn1c(N)c(C(=O)CSc2ccc3c(c2)OCCO3)c(=O)n(C)c1=O | 5.2 | 0.6 | 16.9 | 0.8 | 42.2
CC(=O)/C(=C/Nc1ccc(Oc2ccccc2)cc1)c1ccccc1 | 3.5 | 0.3 | 89.2* | 0.1 | 67.9*
CC(=O)NC1C(OCCOc2ccc(Cl)cc2Cl)OC(COC(C)=O)C(OC(C)=O)C1OC(C)=O (stereo not drawn) | 6.4 | 0.8 | 9.8 | 0.9 | 16.6
Cc1ccc(S(=O)(=O)C2(C(=O)Nc3cccc(F)c3)CC2)cc1 | 3.3 | 0 | 38.8 | 0.6 | 95.4*
CCOc1ccc(NC(=O)C2CCN(c3nnnn3-c3ccccc3)CC2)cc1 | 3.9 | . | . | . | .
O=C1CC(c2cccc(Br)c2)c2cc3c(cc2N1)CCC3 (stereo not drawn) | 24.7 | 0.7 | 54.9* | 0.5 | 29.4
COc1ccc(S(=O)(=O)N(CC(=O)NC(C)C)Cc2ccccc2)cc1 | 8.5 | 0.5 | 50.0* | 0.5 | 51.9*
Fc1cccc(NCc2cn3ccccc3n2)c1 | 18.9 | 0.2 | 31.8 | 0.7 | 78.0*
CC1CCN(Cc2ccc(NC(=O)C3CCN(c4nnc(-n5cccc5)s4)CC3)cc2)CC1 | 1.1 | 0.4 | 46.1 | 0.5 | 56.0*
O=S(=O)(/C(=C/c1ccc(C(F)(F)F)cc1)c1nc2ccccc2[nH]1)c1ccccc1 | 0.5 | . | . | . | .
Cc1cc2c(c(=O)n1Cc1ccco1)C(c1cccnc1)C(C#N)=C(N)O2 (stereo not drawn) | 29.2 | 0.9 | 66.3* | 0.3 | 13.9
COc1ccc2nc(SCc3nc(N)nc(Nc4ccccc4)n3)[nH]c2c1 | 5.0 | 0.2 | 98.2* | 0 | 81.3*
Cc1ccc(C)c(S(=O)(=O)Nc2ccccc2C(=O)Nc2ccc(S(=O)(=O)Nc3ncccn3)cc2)c1 | 2.6 | . | . | . | .
CCN(CCCNC(=O)CC(C(=O)N1CCc2ccccc21)n1ccnc1)c1cccc(C)c1 (stereo not drawn) | 6.5 | 0.1 | 18.0 | 0.8 | 93.8*
SMILES | Measles CPE | CYP2C19 act | CYP2C9 inh | CYP2C9 activ | CYP2C19 inhib
O=C(COC(=O)CCSc1ccc(Cl)cc1)Nc1ccc(F)cc1 | 5.8 | . | . | . | .
Cc1ccccc1C(=O)N1CCN(c2ccc([N+](=O)[O-])c(NCc3ccco3)c2)CC1 | 23.2 | 0.8 | 34.5 | 0.7 | 21.2
CCOC(=O)C1=C(N)n2c(s/c(=C\c3cccs3)c2=O)=C(C(=O)OCC)C1c1cccs1 (stereo not drawn) | 5.8 | 0.7 | 78.5* | 0.2 | 28.7
CCOC(=O)Cc1csc(NC(=O)CSc2ncnc3c2cnn3-c2ccccc2Cl)n1 | 20.8 | 0.3 | 90.5* | 0.1 | 70.1*
COc1cccc(-n2nc(-c3ccnn3-c3ccc(C)cc3)c(=O)n(C)c2=O)c1 | 12.1 | 0.1 | 83.5* | 0.2 | 89.4*
Cc1cc(NC(=O)c2ccc(Cl)cc2)c(C(C)C)cc1O | 6.3 | 0.5 | -77.6 | 1.8 | 51.0*
Cc1cc(Cn2ccnc2)c(C)cc1Cn1ccnc1 | 32.2 | 0 | 95.2* | 0 | 97.1*
O=C1C2C3C=CC(C3)C2C(=O)N1c1cccc(-c2nc3ccccc3o2)c1 (stereo not drawn) | 18.1 | 0.9 | 14.2 | 0.9 | 7.1
CCOC(=O)c1c(N)sc2c1CCSC2 | 4.9 | 0.9 | 15.5 | 0.8 | 11.2

Screening data (PubChem BioAssay)
